Laboratory results as given in PubChem BioAssay AID651598 (Sanford-Burnham Center for Chemical Genomics, 2012).
Several values for one entry are separate records, joined by “and”; a condition that tells them apart may be missing. Equal entries are not always repeated.

The compounds below were run against Apelin receptor (Homo sapiens) (UniProt P35414) (assay: apelin receptor (APJ) antagonists, SAR follow-up, counter-screen for CXCR6 antagonist project, cell-based, beta-arrestin, DiscoveRx, panel, CHO-K1 (AID 651598)). Conditions: CHO-K1 PathHunter beta-arrestin luminescence, antagonist mode; run 1, at 80 µM (top of the series).
Apelin receptor (Homo sapiens), sequence (P35414 whole entry, looked up): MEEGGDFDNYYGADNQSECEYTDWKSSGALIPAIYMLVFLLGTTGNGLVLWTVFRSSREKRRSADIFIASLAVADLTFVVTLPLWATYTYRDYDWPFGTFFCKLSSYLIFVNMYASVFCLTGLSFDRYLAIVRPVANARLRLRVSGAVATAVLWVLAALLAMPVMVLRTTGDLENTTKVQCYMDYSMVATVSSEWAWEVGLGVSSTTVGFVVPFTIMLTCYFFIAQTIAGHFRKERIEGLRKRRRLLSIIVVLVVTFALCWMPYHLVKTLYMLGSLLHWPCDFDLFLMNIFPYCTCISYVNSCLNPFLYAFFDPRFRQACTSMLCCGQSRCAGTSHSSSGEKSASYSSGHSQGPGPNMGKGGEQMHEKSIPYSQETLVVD

| SMILES | inhibition |
| --- | --- |
| COc1cc(C(=O)NC2CCN(CC(=O)Nc3ccccc3)CC2)cc(OC)c1OC | -17.6% |
| COc1cc(C(=O)NC2CC3CCC(C2)N3CC(=O)Nc2ccccc2)cc(OC)c1OC (stereo not drawn) | 15.6% and 6.78% |
| COc1cc(C(=O)NC2CC3CCCC(C2)N3CC(=O)Nc2ccccc2)cc(OC)c1OC (stereo not drawn) | -17.1% and -7.52% and 20.1% |
